In the library only some 3.4% were active in any assay of this set; here they are far more common.
MITF primary = blocks human microphthalmia-associated transcription factor. AID 1259374. 650,000 tested, 0.91% active. inhibition, % at 2.6 µM. AlphaScreen MITF homodimerization, bead proximity signal; in the data active means inhibition above about 50%
FBW7 activator = human FBW7 E3 ligase activation, primary screen | 650,000 tested, 0.13% active | normalized activity (activation), % at 26.1 µM | AlphaScreen FBW7–phospho-cyclin E peptide binding, activator screen; in the data active means normalized activity above about 1.9%;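 further: purified mutant Fbw7 with reduced substrate affinity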
TEAD-YAP block = TEAD-YAP interaction inhibition; HEK-TIYL cells, TEAD-Gal4/YAP UAS-luciferase luminescence; inhibition, % at 9.12 µM; 640,000 tested, 1.4% active; in the data active means inhibition above about 32%
GPR151 ag = activators of human GPR151; Q8TDV0; PathHunter beta-arrestin GPR151 cells, luminescence; activation, % at 11.2 µM; 650,000 tested, 1% active; AID 1508602; in the data active means activation above about 4.9%
GPR151 conf act = human GPR151 activation, confirmation screen. shares compounds with GPR151 ag. activation, % at 11.2 µM. 6,700 tested, under 10 active. GPR151 PathHunter beta-arrestin cells, luminescence, 90 min; % of EA-reagent control over plate median;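 active means mean percent activation across replicates above the confirmation screen cutoff of 4.91%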
GPR119 ag = activates human GPR119 in a GPR151 counter-screen; 6,700 tested, 0.3% active; shares compounds with GPR151 ag; activation, % at 11.2 µM; GPR119 PathHunter beta-arrestin cells, luminescence, 90 min; 0 = compound-well median, 100 = enzyme-acceptor control;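 active means mean percent activation in the counterscreen above 29.09%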;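 further: counterscreen on off-target GPR119 to flag nonselective hits from the GPR151 activator screen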
Target sequence (Q8TDV5 whole entry, looked up): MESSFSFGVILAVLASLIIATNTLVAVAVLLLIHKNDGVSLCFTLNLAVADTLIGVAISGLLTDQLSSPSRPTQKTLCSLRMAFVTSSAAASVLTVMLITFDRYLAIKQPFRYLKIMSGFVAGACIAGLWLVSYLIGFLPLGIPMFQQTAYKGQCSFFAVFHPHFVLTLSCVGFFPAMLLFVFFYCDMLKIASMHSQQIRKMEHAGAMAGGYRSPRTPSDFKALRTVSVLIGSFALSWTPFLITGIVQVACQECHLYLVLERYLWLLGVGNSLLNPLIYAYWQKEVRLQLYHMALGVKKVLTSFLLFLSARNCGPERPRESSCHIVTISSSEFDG
Numbers stand for hits; . = inactive; / = no result shown.

SMILES	MITF primary	FBW7 activator	TEAD-YAP block	GPR151 ag	GPR151 conf act	GPR119 ag
Cc1ccc2nc(N(CCCn3ccnc3)C(=O)c3ccc(F)cc3)sc2c1	.	.	.	.	/	/
COc1ccc(NC(=O)C2C3C=CC4(O3)C2C(=O)N(CCN(C)Cc2ccccc2)C4C(=O)NC2CCCC(C)C2C)cc1 (centres undefined)	.	.	.	.	/	/
N#Cc1c(-c2ccccc2)cc(-c2ccccc2)nc1SCCS(=O)(=O)Cc1ccccc1	.	.	.	.	/	/
COc1ccc(CN2CCN(C3CCN(Cc4ccccc4)CC3)CC2)cc1OCc1ccccc1	.	.	.	.	/	/
COc1ccc(C(=O)NC(=S)Nc2ccc([N+](=O)[O-])cc2O)cc1	.	.	.	.	/	/
Cc1ccc(S(=O)(=O)NCCOc2ccc(F)cc2)s1	.	.	.	.	/	/
COc1cc2nc(Nc3nccc4ccccc34)nc(NCCCN3CCCC3=O)c2cc1OC	.	.	.	5.6	.	.
Clc1nc(NCCOc2ccccc2)c2ncn(-c3ccccc3)c2n1	.	.	.	.	/	/
NC(=O)c1c(NC(=O)Cn2ncc(Cl)c(Cl)c2=O)sc2c1CCC2	.	.	.	.	/	/
Cc1nc(C)n(-c2ccc(Nc3nccc(-c4cncc(N5CCOCC5)c4)n3)cc2)n1	.	.	.	.	/	/
Cc1cccc(N2CCN(c3ncnc4c3c(-c3ccccc3)cn4-c3cccc(Cl)c3)CC2)c1C	.	.	.	6.1	.	.
CCS(=O)(=O)N1CCC(c2[nH]ncc2-c2cc(C)no2)CC1	.	.	.	5.9	.	.
CSc1ccc(CN2CCN(C3CCN(Cc4ccccc4)CC3)CC2)cc1	.	.	.	.	/	/
CCCc1nc2ccccc2c(=O)n1-c1c(C)n(C)n(-c2ccccc2)c1=O	.	.	.	6.8	.	.
Cc1ccc(S(=O)(=O)c2nc(NCCN(C)C)sc2Cl)cc1	.	.	.	5.2	.	.
COc1ccc(NS(=O)(=O)c2ccc3ccccc3c2)c2ncccc12	.	.	.	.	/	/
CC1Cc2nc(SCC(=O)NCc3ccccc3)n(C)c(=O)c2S1 (centres undefined)	.	.	.	6.4	.	.
CN1C(=O)/C(=c2\sc3nc4ccccc4n3c2=O)c2cc(Br)ccc21	.	.	.	.	/	/
CCc1ccc(-c2cn3cc(C)ccc3n2)cc1	.	.	.	.	/	/
CCOC(=O)c1c(NC(=O)/C=C/c2ccc(C)o2)sc(C)c1C	.	.	.	9.8	.	.
COC(=O)c1ccc(NC(=O)CCS(=O)(=O)c2ccc(OC)cc2)cc1	.	.	.	5.0	.	.
CC(C)OC(=O)c1ccc(SCC2CCCO2)c([N+](=O)[O-])c1 (centres undefined)	.	.	.	9.0	.	.
O=C(CC(NCCO)C(=O)O)Nc1ccccc1 (centres undefined)	.	.	.	6.8	.	.
CCOc1ccccc1OCCN1CCCCC1	.	.	.	.	/	/
CC(C)C(c1nnnn1Cc1ccccc1)N1CCN(C2CCCC2)CC1 (centres undefined)	.	.	.	9.0	.	.
SMILES	MITF primary	FBW7 activator	TEAD-YAP block	GPR151 ag	GPR151 conf act	GPR119 ag
CCCOc1ccc(/C(O)=C2/C(=O)C(=O)N(CCCN(C)C)C2c2ccc(F)cc2)c(C)c1 (centres undefined)	.	.	.	5.3	.	.
Nc1c(C(=O)Nc2ccc(Br)cc2)sc2nc3c(cc12)C(=O)CCC3	.	.	.	.	/	/
CN(C)c1ccc(-c2cnc3c(n2)[nH]c(=O)n3-c2ccccc2)cc1	.	.	.	6.0	.	.
COc1cccc(-c2ccccc2NC(=O)C2CCN(Cc3ccco3)CC2)c1	.	.	.	.	/	/
O=C(c1cccc(S(=O)(=O)N2CCCC2)c1)c1nnc(-c2ccncc2)o1	.	.	.	8.2	.	.
CC(=O)c1ccc(NC(=O)C(Cc2ccccc2)n2cccc2)cc1 (centres undefined)	.	.	.	5.2	.	.
CCOC(=O)c1[nH]c(C)c(CC)c1CC	.	.	.	.	/	/
CCSc1nc2ccc(N3C(=O)c4ccc([N+](=O)[O-])cc4C3=O)cc2s1	.	.	.	.	/	/
O=C(N/N=C\c1cc(Br)ccc1F)c1ccc(=O)[nH]n1	.	.	.	.	/	/

High-throughput results (PubChem BioAssay)
